Assay outcomes from PubChem.
Measles CPE = protection of cells from measles virus; Measles virus-infected cells, CPE protection, absorbance; actives 1.5% (n = 140,000); protection (pct of control), % at 4 µM; AID 841; in the data active = protection mostly above about 24%, no sharp cut-off; inactive = mostly below about 26%
CYP2C19 inhib = human CYP2C19 inhibition; P33261; CYP2C19 Supersomes, luciferin-H EGE luminescence, 30 min; inhibition, % at 5 µM; actives 21% (n = 96,000); AID 778;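 active = CYP2C19 inhibition above a set limit at 5 µM in the primary screen, cut at about 50% in these data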
CYP2C19 activ = activators of human cytochrome P450 2C19; P33261; recombinant CYP2C19, luciferin-H EGE luminescence; hits give high values; 0 = fully inhibited enzyme, 1 = untreated enzyme; activation factor at 5 µM; 96,000 tested, under 10 active; AID 1025;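 active = activation factor of at least 2 at 5 µM in the primary screen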
CYP2C9 act = increases human cytochrome P450 2C9 activity; P11712; recombinant CYP2C9, luciferin-H conversion, luminescence; hits give high values; factor 1 = untreated enzyme, 0 = blocked; activation factor at 5 µM; actives 1.4% (n = 96,000);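 active = activation factor of 2 or more for CYP2C9 at a 5 µM dose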
Target sequence (P11712 whole entry, looked up): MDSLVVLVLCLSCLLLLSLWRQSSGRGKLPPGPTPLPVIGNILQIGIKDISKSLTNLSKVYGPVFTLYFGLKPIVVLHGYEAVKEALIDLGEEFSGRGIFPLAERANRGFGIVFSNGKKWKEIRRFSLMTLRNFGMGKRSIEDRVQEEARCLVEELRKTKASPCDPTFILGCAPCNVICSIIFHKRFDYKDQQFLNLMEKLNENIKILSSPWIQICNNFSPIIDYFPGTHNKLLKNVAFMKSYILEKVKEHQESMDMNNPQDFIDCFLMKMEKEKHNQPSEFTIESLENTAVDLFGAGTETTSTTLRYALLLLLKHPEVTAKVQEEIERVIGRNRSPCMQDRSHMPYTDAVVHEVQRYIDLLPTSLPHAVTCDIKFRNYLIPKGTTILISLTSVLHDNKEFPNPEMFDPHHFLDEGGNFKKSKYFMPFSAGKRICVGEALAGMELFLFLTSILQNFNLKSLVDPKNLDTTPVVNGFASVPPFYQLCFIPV
CYP2C9 inh = blocks human cytochrome P450 2C9; inhibition, % at 5 µM; P11712; actives 20% (n = 96,000); CYP2C9 Supersomes, luciferin-H conversion, luminescence;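 active = blocking of liver enzyme CYP2C9 beyond about 50% at 5 µM, limit read from the data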
A number is an active result. An excerpt weighted towards active compounds, which were near 22% of everything screened.

For COc1ccc(-c2csc(NCc3ccco3)n2)cc1C the results were Measles CPE inactive, CYP2C19 inhib 81, CYP2C19 activ inactive, CYP2C9 act inactive and CYP2C9 inh 62.
For COc1ccc(-c2cc(-c3cc(OC)ccc3O)[nH]n2)cc1 the results were Measles CPE inactive, CYP2C19 inhib inactive, CYP2C19 activ inactive, CYP2C9 act inactive and CYP2C9 inh inactive.
Screening CCCN(Cc1cc2cc(C)ccc2[nH]c1=O)C(=O)c1cccc(OC)c1 returned Measles CPE inactive, CYP2C19 inhib 64.0, CYP2C19 activ inactive, CYP2C9 act inactive and CYP2C9 inh 58.0.
Screening CC(C)CCOC(=O)C1[C@H]2C(=O)N(Cc3cccs3)C[C@]23C=C[C@H]1O3 (some centres undefined) returned Measles CPE inactive, CYP2C19 inhib inactive, CYP2C19 activ inactive, CYP2C9 act inactive and CYP2C9 inh inactive.
Screening CCCN(CCC)C(=O)c1ccc2c(c1)N(Cc1ccccc1)C(=O)CS2=O (centres undefined) returned Measles CPE inactive, CYP2C19 inhib inactive, CYP2C19 activ inactive, CYP2C9 act inactive and CYP2C9 inh 86.
CCC1(CC)Cc2ccccc2C(CC(=O)N2CCOCC2)=N1 was read as Measles CPE inactive, CYP2C19 inhib inactive, CYP2C19 activ inactive, CYP2C9 act inactive and CYP2C9 inh inactive.
For O=C(Nc1ccccc1Cc1ccccc1)C1CC(=O)N(c2ccc3c(c2)OCCO3)C1 (centres undefined) the results were Measles CPE inactive, CYP2C19 inhib 63.5, CYP2C19 activ inactive, CYP2C9 act inactive and CYP2C9 inh 76.1.
For CN(C)CC(=O)c1ccc(-c2ccccc2)cc1 the results were Measles CPE inactive, CYP2C19 inhib inactive, CYP2C19 activ inactive, CYP2C9 act inactive and CYP2C9 inh inactive.
For FC(F)(F)c1cccc(NC(=S)N2CCN(c3ccccc3)CC2)c1 the results were Measles CPE inactive.
`Cc1ccc(S(=O)(=O)NC(=O)c2ccc(Br)o2)cc1` gave Measles CPE inactive.
For CCSc1nnc(NC(=O)CSc2nccn2-c2cc(C)cc(C)c2)s1 the results were Measles CPE inactive, CYP2C19 inhib inactive, CYP2C19 activ inactive, CYP2C9 act inactive and CYP2C9 inh 50.
For Cc1ccccc1-n1c(SCC(=O)c2cc(C)n(C)c2C)nnc1-c1cccnc1 the results were Measles CPE inactive, CYP2C19 inhib 67.2, CYP2C19 activ inactive, CYP2C9 act inactive and CYP2C9 inh 62.3.
COC(=O)c1ccc(NC(=O)Nc2ccc(F)cc2)cc1 was read as Measles CPE inactive, CYP2C19 inhib inactive, CYP2C19 activ inactive, CYP2C9 act inactive and CYP2C9 inh 60.
COc1cccc(C(=O)CSc2nnc(-c3ccco3)n2CC2CCCO2)c1 (centres undefined) was read as Measles CPE inactive, CYP2C19 inhib 67.0, CYP2C19 activ inactive, CYP2C9 act inactive and CYP2C9 inh inactive.
For O=C(CCNS(=O)(=O)c1ccc(Br)s1)N1CCN(c2ccccc2)CC1 the results were Measles CPE inactive, CYP2C19 inhib inactive, CYP2C19 activ inactive, CYP2C9 act inactive and CYP2C9 inh inactive.
Screening Cc1cc(C)nc(SCC(=O)Nc2ccc(Br)cn2)n1 returned Measles CPE 18, CYP2C19 inhib 81, CYP2C19 activ inactive, CYP2C9 act inactive and CYP2C9 inh inactive.
For O=C(NC1CCCCC1)C(c1ccccc1)N(C(=O)Cc1ccsc1)c1ccccc1 (centres undefined) the results were Measles CPE inactive, CYP2C19 inhib inactive, CYP2C19 activ inactive, CYP2C9 act inactive and CYP2C9 inh inactive.
For CC(C)C(c1nnnn1Cc1ccccc1)N1CCN(Cc2ccc3c(c2)OCO3)CC1 (centres undefined) the results were Measles CPE inactive, CYP2C19 inhib 92.0, CYP2C19 activ inactive, CYP2C9 act inactive and CYP2C9 inh 67.9.
For FC(F)(F)c1ccc(N=Cc2sc(N3CCOCC3)nc2-c2ccccc2)cc1 the results were Measles CPE inactive.
For CCC(=O)Nc1nonc1-c1nc2ccccc2n1CC(C)C the results were Measles CPE inactive, CYP2C19 inhib inactive, CYP2C19 activ inactive, CYP2C9 act inactive and CYP2C9 inh 66.
Screening N#Cc1ccc(NC(=O)COC(=O)CCc2ccc(S(=O)(=O)N3CCCCC3)cc2)cc1 returned Measles CPE inactive.
For O=C(NC(=Nc1ccccc1)N1CCOCC1)Nc1ccccc1 the results were Measles CPE inactive, CYP2C19 inhib 54.7, CYP2C19 activ inactive, CYP2C9 act inactive and CYP2C9 inh 56.4.
`Cc1ccc(-n2nc3c(c2NC(=O)c2ccccc2Br)CS(=O)C3)cc1` (centres undefined) gave Measles CPE inactive, CYP2C19 inhib inactive, CYP2C19 activ inactive, CYP2C9 act inactive and CYP2C9 inh inactive.
Screening CCc1ccc(NC(=O)c2ccc3c(c2)C(=O)N(CCOC)C3Nc2ccc(CC)cc2)cc1 (centres undefined) returned Measles CPE inactive.
`O=C(CN1CCN(c2ccccc2)CC1)Nc1ccc2c(c1)CCC2` gave Measles CPE inactive.
